Measurements taken from PubChem BioAssay (NCI).
This is part of a sample that, as a whole, favours compounds with a hit. Of some 83,000 tested, about 20% had one in any assay.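 96-well plates, one dose, 48 hours. Percent growth reported; active if below 10.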 Unmarked numbers belong to inactive results. Active and inactive are the calls of the source.

Key:
Experiment in all cases: NCI-60 one-dose screen, 48 h (100 = growth as untreated, 0 = no growth, -100 = all killed)
Conditions in all cases: 10 µM unless noted
[1] = system: T-47D breast
[2] = system: BT-549 breast
[3] = system: MDA-MB-435 melanoma
[4] = system: SW-620 colon
[5] = system: HCT-116 colon
[6] = system: HCC-2998 colon
[7] = system: KM12 colon
[8] = system: MCF7 breast

SMILES | growth [1] | growth [2] | growth [3] | growth [4] | growth [5] | growth [6] | growth [7] | growth [8]
COc1cccc(-c2nc3occn3c2-c2ccnc(NCCNS(=O)(=O)c3ccc(C(F)(F)F)cc3)n2)c1 | 41.1% | 96.5% | 70.4% | 113% | 92.9% | 133% | 98.9% | 
CC(C)(C)c1cc(C=O)cc(C(C)(C)C)c1O | 110% | 92.5% | 111% | 97.7% | 92.9% | 93.6% | 99.6% | 
COc1ccc(/C=C/c2nc(Nc3ccc(Cl)cc3)c3ccccc3n2)cc1 | 49.9% | 93.4% | 55.3% | 48.7% | 36.1% |  | 48% | 
CCN1C(=O)N(CC)C2Nn3c(s/c(=C\c4ccc(OC)cc4)c3=O)=NC21 (stereo unspecified) | 48.8% | 62.9% | -26.9% (active) | 25.5% | 29.4% | 95.7% | 37.8% | 
COc1ccc(CC(C)=C(c2ccc(OCCN3CCCCCC3)cc2)c2ccc(OCCN3CCCCCC3)cc2)cc1 | -73.3% (active) | -75.9% (active) | -98.2% (active) | -90.5% (active) | -55.1% (active) | -91.8% (active) | -97.4% (active) | 
COc1ccc2[nH]c(O)c(/C=c3/cc4c(c(-c5ccc(F)cc5)n3)=Nc3ccccc3-4)c2c1 | 73.6% | 98.9% | 34.4% | 27.5% | 27.9% | 72.8% | 43.7% | 
COCCCN1CC(O)=C(c2nc(-c3ccc(C)cc3)cs2)C1=N | 97.5% | 103% | 105% | 104% | 90.3% | 112% | 120% | 
O=S(=O)(NCCNc1nccc(-c2c(-c3cccc(O)c3)nc3occn23)n1)c1ccc(C(F)(F)F)cc1 | 79.2% | 107% | 45% | 126% | 90.1% | 132% | 94.4% | 
Nc1c(C(=O)Nc2cccc3cnccc23)sc2nc3c(cc12)CN(Cc1ccccc1)CC3 | 102% | 100% | 108% | 104% | 100% | 115% | 102% | 
CC(=O)Oc1ccc(/C=N/NC(N)=S)nc1 | 52% | 32.7% | 87% | 60.9% | 70.1% | 55% | 76.5% | 
C=C(C)[C@@H]1CC[C@]2(C(=O)N3CCN(C)CC3)CC[C@]3(C)[C@H](CC[C@@H]4[C@@]5(C)CC[C@H](O)C(C)(C)[C@@H]5CC[C@]43C)[C@@H]12 | -73.8% (active) | -51.8% (active) | -82.1% (active) | -74.8% (active) | -98.3% (active) | -85.3% (active) | -80.7% (active) | 
CCN(CC)c1ccc(C(=O)c2ccccc2)cc1 | 83.3% | 109% | 105% | 102% | 91.3% | 107% | 101% | 
CC(=O)[C@H]1CCC/C=C/[C@@H]2C[C@H](O)C[C@H]2[C@H](O)/C=C/C(=O)O1 | -12.2% (active) | 9.71% (active) | 8.17% (active) | -33.5% (active) | -45.1% (active) | -23.3% (active) | -26.9% (active) | 
O=C(O)c1ccc2c(c1)C(=O)N(Cc1ccccc1)C2=O | 95.8% | 98.6% |  | 98.6% | 96.8% | 99.2% | 104% | 95.3%
COCc1cnccc1NC1CCCCCC1 | 98.7% | 119% | 104% | 99.3% | 100% | 103% | 100% | 
Cc1cccc(NC(=O)Nc2ccc(-c3ccc4c(c3)NC(=O)/C4=C\c3ccc[nH]3)cc2)c1 | 39.1% | 102% | 78.8% | 73% | 72.7% | 99% | 19.4% | 
O=C(CCN1CCCC1)Nc1ccc2c(Nc3ccc(Br)cc3)c3ccccc3nc2c1 | 13.6% | 47.9% |  | -64.8% (active) | -57.6% (active) | -73.4% (active) | -59.2% (active) | -66.8% (active)
COc1ccc(C(=O)c2nc3ccccc3n2CC(=O)c2ccc(Cl)cc2)cc1 | 35.2% | 47.9% | -55.4% (active) | 15.8% | 10.3% |  | 28.4% | 
COc1ccc(OC)c(CCn2cncc2-c2c[nH]c3ccccc23)c1 | 45.8% | 83.8% | 58.9% |  | 77.7% | 91.8% | 89.1% | 71%
O=C(CCN1CCCC1)Nc1ccc2c(Nc3ccc(F)cc3)c3ccccc3nc2c1 | 7.84% (active) | 51.2% | -94.9% (active) | -25% (active) | -54.2% (active) | -80.3% (active) | 0.928% (active) | 
COc1ccc(-c2nc(S(=O)(=O)c3ccccc3)c(S(=O)CC(=O)N3CCC(C)CC3)o2)cc1 (stereo unspecified) | 15.6% | 33.5% | 57.2% | 1.06% (active) | -55.9% (active) | 90.6% | 68.1% | 
Cc1nnc2c(Cc3ccccc3)nc3ccccc3n12 | 92.4% | 91.8% | 93.2% | 97.3% | 93.1% | 97.8% | 97.5% | 
CCOc1cccc(-c2nc(N)nc(Nc3ccccc3SSc3ccccc3Nc3nc(N)nc(-c4cccc(OCC)c4)n3)n2)c1 | 44.5% | 78.7% | 88.8% | 76.4% |  | 97.8% | 40.6% | 
COc1cc2nc(-c3ccc(C(F)(F)F)cc3)cc(OCCCN3CCOCC3)c2cc1OC | 16.2% | 30.5% |  | 25.9% | 15.1% | 43.4% | 27.5% | 44.4%
CN(C)c1ccc(Nc2c3ccccc3nc3cc(NC(=O)CCN4CCCC4)ccc23)cc1 | 12.1% | 23.6% |  | -33.3% (active) | -56.2% (active) | -83.3% (active) | -34.8% (active) | -21.8% (active)
N=C1C(c2nc3ccccc3s2)=C(O)CN1c1cc(Cl)cc(Cl)c1 | 97% | 71.3% |  | 54.8% | 46.5% | 85.8% | 64.7% | 148%
CCOC(=O)c1cc(C#N)n2ccc3ccccc3c12 | 104% | 113% | 99.1% | 97.9% | 108% | 106% | 100% | 

SMILES | growth [1] | growth [2] | growth [3] | growth [4] | growth [5] | growth [6] | growth [7] | growth [8]
CCc1c(Cl)nc(N)nc1Nc1ccc(C)c(C)c1 | 91.2% | 106% |  | 102% | 76% | 101% | 99.2% | 83.1%
Cn1c2ccccc2c2c3c(c4c5ccccc5n(C)c4c21)C(=O)OC3 | 95.2% | 97.2% |  | 88% | 93.8% | 99.7% | 97.2% | 92.1%
N#CC1=C(/N=C/c2ccccc2)Oc2c(ccc3ccccc23)C1c1ccc([N+](=O)[O-])cc1 (stereo unspecified) | 76.5% | 103% |  | 93% | 92% | 98.3% | 97.6% | 78.4%
C=C1C(=O)O[C@H]2[C@H]1CC/C(COC(=O)NCc1c[nH]c3ccc(Cl)cc13)=C\CC[C@@]1(C)O[C@@H]21 | -76.2% (active) | -65.6% (active) |  | -74.3% (active) | -90.1% (active) | 70.4% | 13.8% | 17.2%
O=C(Cn1c[n+](CC(=O)c2ccc([N+](=O)[O-])cc2)c2ccccc21)Nc1cccc2cccnc12 | 33.9% | 35.9% |  | 54.8% | 37.2% | 50.4% | 78.4% | 31.4%
O=C(C[n+]1cccc2ccccc21)c1ccc(O)c(O)c1 | 42% | 65.7% |  | 23.8% |  |  | 100% | 21.8%
O=c1c2c(c(=O)n1O)c1c3ccc[nH]c3nc1c1nc3[nH]cccc3c12 | 60.7% | 80.9% |  | 62.4% | 72.7% | 84.9% | 97.1% | 73.5%
CN(C)CCn1c2ccc(Br)cc2c2nc3ccccc3nc21 | 38.4% | 84.4% |  | 17.5% | 18.2% | 47.3% | 35% | 19.7%
Oc1c(Cl)cc(Cl)c(Cl)c1CNCCNCc1c(O)c(Cl)cc(Cl)c1Cl | 20.2% |  | 37.1% | 31.5% | 13.9% | 25.2% | 24% | 15.6%
CCNC(=O)Oc1ccc(/C(=C(\C)c2ccccc2)c2ccc(OCCN(CC)CC)cc2)cc1 | 46.3% | 76.1% |  | 82.6% | 55.7% | 91.5% | 72.1% | 28.8%
O=C(Cn1c[n+](CC(=O)c2ccc(-c3ccccc3)cc2)c2ccccc21)Nc1cccc2cccnc12 | 10.8% | -9.9% (active) |  | 36.1% | 11.9% | 6.56% (active) | -31.5% (active) | 12.6%
Cc1cc2c(C(=O)NCC#N)cccc2n1-c1nc2c(c(NCc3ccccc3)n1)CCCC2 | -16.6% (active) | -34.8% (active) |  | 2.79% (active) | -14.4% (active) | -87.6% (active) | -38.7% (active) | 1.12% (active)
Cc1ccc(S(=O)(=O)NNC(=O)/C(=C\c2ccc(Cl)cc2)c2nc3ccccc3s2)cc1 | 95% | 106% |  | 93.6% | 84.3% |  | 96.6% | 78.7%
N#C/C(=C\c1ccc([N+](=O)[O-])s1)c1nc2cc(Br)ccc2s1 | 4.46% (active) | -13% (active) |  |  |  | -8.27% (active) | 16.2% | -14.2% (active)
CC(=O)Nc1cccc(-c2ccc3c(c2)NC(=O)/C3=C\c2ccc[nH]2)c1 | 17.7% | 43.2% |  | 37.9% | 37% | 57.1% | 14.5% | 17.8%
CNC(=O)c1cncc(Cn2nc(C)c(NC(=O)c3ccc(COc4ccc(C(F)(F)F)cc4C)cc3)c2C)c1 | 29.7% | 32.4% |  | 102% | 44.7% | 77.8% | 74.8% | 37.5%
N#C/C(=C\c1c(-c2ccccc2)[nH]c2ccccc12)C(=O)c1ccc(Cl)cc1 | 84.9% | 64.7% |  | 21.1% | 30.9% | 30.7% | 20% | -27.9% (active)
O=C1c2ccccc2CCC12OC2c1cn(-c2ccccc2)nc1-c1ccc(Cl)cc1 (stereo unspecified) | 93.1% | 126% |  | 95.6% | 47.4% | 108% | 97.9% | 87.7%
O=C(CCN1CCCC1)Nc1ccc2c(NCCCCc3ccccc3)c3ccccc3nc2c1 | -27.2% (active) | 56.9% |  | -60.5% (active) | -70.8% (active) | -90.9% (active) | -79.1% (active) | -75.9% (active)
CCc1ccc(CNc2ccc(N3CCOCC3)c(C(=O)O)c2)cc1 | 86.3% | 105% |  | 111% | 86.1% | 104% | 106% | 86.2%
CCC(=O)Oc1ccc(/C(=C(\C)c2ccccc2)c2ccc(OCCN3CCCCC3)cc2)cc1 | 34.3% | 82.6% |  | 87.1% | 60.9% | 65.2% | 65% | 24.2%
O=S(=O)(NCCCNc1nccc(-c2c(-c3cccc(F)c3)nc3sccn23)n1)c1cccc(F)c1 | -2.25% (active) | 33.3% |  | 76.7% | 48% | 99.3% | 30% | 33.7%
O=C(CCN1CCCC1)c1ccc([N+](=O)[O-])cc1 | 88.6% |  |  | 105% | 105% | 94.8% | 105% | 87.6%
[O-][n+]1c(Cl)cc(Cl)c2ccccc21 | 97.7% |  | 101% | 107% | 103% | 104% | 95.1% | 97.4%
Cc1cnc(C(=O)Nc2nc3ccc(S(=O)(=O)Nc4ccc(C(C)(C)C)cc4)cc3[nH]2)cn1 | 27.1% | 26.7% |  | 18.6% | 14.2% | 33.3% | 22.9% | 22.4%
COc1ccc(C(=O)CC#N)cc1 | 104% | 107% |  | 107% | 106% | 112% | 108% | 
